Targets with the largest changes are over-represented here; the source holds about 21,000 in all.
Compound: Cc1cc(ccc1-c1ccccc1)C(=O)N1CCCN(CC1)C(=O)CCl [compound 10]
Assay: probe-labelled cysteine peptide fold change vs DMSO (competition) (log2 fold change); higher = less target engagement (more negative = stronger competition)
Details: THP-1, incubation time: 4 h
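Also: competitive profiling in live THP-1 cells: cysteine peptides tagged with an iodoacetamide desthiobiotin (IA-DTB) probe, intensity after compound treatment relative to DMSO-treated cells.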

## TOR2A_Q5JU69_54_CTLGAFCECDFRPDLPGLECDLAQHLAGQHLAK (UniProt Q5JU69)
Chain of UniProt Q5JU69 (Q5JU69 whole entry, looked up): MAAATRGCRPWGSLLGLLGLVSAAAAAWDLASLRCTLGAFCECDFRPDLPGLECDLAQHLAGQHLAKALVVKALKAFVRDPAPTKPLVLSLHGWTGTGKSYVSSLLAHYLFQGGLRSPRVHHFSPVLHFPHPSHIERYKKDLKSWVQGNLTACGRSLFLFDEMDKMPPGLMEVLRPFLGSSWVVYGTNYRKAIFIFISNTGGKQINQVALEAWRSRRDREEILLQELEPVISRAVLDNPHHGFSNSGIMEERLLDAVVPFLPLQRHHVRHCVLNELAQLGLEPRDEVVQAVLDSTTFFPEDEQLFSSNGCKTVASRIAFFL
10 µM
  probe-labelled cysteine peptide fold change: -0.184
50 µM
  probe-labelled cysteine peptide fold change: 0.309

## TNS3_Q68CZ2_512_DRETDILDDEMPHHDLHSVDSLGTLSSSEGPQSAHLGPFTCHK (UniProt Q68CZ2)
Chain of UniProt Q68CZ2 (Q68CZ2 whole entry, looked up): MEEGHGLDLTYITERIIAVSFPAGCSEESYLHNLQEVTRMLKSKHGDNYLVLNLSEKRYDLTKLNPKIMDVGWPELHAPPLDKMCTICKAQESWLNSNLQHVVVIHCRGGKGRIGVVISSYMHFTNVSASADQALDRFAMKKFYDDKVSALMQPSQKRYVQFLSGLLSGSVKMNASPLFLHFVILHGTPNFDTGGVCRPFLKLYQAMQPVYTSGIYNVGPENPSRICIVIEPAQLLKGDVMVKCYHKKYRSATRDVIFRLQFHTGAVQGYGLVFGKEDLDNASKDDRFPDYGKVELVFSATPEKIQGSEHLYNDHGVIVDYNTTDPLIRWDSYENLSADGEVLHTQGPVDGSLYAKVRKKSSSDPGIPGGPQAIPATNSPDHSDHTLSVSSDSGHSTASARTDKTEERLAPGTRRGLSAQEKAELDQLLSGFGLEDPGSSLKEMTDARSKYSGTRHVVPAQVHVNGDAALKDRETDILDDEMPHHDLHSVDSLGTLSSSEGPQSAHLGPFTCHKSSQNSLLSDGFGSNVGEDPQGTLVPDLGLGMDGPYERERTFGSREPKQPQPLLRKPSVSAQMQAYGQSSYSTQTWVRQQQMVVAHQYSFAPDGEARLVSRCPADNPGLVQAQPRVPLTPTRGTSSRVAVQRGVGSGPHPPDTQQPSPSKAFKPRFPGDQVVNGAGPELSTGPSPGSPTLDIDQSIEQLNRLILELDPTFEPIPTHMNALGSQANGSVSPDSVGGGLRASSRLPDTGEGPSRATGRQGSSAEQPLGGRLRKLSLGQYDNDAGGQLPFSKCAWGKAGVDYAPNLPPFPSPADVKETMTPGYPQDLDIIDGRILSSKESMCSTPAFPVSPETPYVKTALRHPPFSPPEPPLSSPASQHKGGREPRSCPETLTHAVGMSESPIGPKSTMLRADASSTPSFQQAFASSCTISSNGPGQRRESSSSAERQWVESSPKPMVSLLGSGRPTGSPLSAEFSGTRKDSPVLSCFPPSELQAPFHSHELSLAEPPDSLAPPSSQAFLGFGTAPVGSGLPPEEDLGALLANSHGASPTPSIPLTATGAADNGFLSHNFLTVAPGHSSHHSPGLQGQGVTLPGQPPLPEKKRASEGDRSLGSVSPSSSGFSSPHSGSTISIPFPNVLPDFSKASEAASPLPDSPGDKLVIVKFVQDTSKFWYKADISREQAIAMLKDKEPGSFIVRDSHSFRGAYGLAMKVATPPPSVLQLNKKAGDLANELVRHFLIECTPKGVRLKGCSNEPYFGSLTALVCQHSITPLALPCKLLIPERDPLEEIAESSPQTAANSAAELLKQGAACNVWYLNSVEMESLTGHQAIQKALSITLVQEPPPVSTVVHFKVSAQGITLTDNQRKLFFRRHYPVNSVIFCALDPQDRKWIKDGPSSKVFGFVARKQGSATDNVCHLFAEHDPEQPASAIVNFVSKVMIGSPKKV
10 µM
  probe-labelled cysteine peptide fold change: -0.555
50 µM
  probe-labelled cysteine peptide fold change: -1.66

## SPATA2_Q9UM82_41_QRPGSDECLR (UniProt Q9UM82)
10 µM
  probe-labelled cysteine peptide fold change: -0.46
50 µM
  probe-labelled cysteine peptide fold change: -1.35

## STAM2_O75886_76_VPHVALQALTLLGACVANCGK (UniProt O75886)
10 µM
  probe-labelled cysteine peptide fold change: -0.0779
50 µM
  probe-labelled cysteine peptide fold change: 0.0749

## SPC24_Q8NBT2_155_IEWDYECEPGMVK (UniProt Q8NBT2)
10 µM
  probe-labelled cysteine peptide fold change: -0.17
50 µM
  probe-labelled cysteine peptide fold change: 0.000933

## TBC1D13_Q9NVG8_387_LLQDYPITDVCQILQK (UniProt Q9NVG8)
10 µM
  probe-labelled cysteine peptide fold change: -0.0681
50 µM
  probe-labelled cysteine peptide fold change: -0.374

## THADA_Q6YHU6_1605_ENHPECFCK (UniProt Q6YHU6)
Chain of UniProt Q6YHU6 (Q6YHU6 whole entry, looked up): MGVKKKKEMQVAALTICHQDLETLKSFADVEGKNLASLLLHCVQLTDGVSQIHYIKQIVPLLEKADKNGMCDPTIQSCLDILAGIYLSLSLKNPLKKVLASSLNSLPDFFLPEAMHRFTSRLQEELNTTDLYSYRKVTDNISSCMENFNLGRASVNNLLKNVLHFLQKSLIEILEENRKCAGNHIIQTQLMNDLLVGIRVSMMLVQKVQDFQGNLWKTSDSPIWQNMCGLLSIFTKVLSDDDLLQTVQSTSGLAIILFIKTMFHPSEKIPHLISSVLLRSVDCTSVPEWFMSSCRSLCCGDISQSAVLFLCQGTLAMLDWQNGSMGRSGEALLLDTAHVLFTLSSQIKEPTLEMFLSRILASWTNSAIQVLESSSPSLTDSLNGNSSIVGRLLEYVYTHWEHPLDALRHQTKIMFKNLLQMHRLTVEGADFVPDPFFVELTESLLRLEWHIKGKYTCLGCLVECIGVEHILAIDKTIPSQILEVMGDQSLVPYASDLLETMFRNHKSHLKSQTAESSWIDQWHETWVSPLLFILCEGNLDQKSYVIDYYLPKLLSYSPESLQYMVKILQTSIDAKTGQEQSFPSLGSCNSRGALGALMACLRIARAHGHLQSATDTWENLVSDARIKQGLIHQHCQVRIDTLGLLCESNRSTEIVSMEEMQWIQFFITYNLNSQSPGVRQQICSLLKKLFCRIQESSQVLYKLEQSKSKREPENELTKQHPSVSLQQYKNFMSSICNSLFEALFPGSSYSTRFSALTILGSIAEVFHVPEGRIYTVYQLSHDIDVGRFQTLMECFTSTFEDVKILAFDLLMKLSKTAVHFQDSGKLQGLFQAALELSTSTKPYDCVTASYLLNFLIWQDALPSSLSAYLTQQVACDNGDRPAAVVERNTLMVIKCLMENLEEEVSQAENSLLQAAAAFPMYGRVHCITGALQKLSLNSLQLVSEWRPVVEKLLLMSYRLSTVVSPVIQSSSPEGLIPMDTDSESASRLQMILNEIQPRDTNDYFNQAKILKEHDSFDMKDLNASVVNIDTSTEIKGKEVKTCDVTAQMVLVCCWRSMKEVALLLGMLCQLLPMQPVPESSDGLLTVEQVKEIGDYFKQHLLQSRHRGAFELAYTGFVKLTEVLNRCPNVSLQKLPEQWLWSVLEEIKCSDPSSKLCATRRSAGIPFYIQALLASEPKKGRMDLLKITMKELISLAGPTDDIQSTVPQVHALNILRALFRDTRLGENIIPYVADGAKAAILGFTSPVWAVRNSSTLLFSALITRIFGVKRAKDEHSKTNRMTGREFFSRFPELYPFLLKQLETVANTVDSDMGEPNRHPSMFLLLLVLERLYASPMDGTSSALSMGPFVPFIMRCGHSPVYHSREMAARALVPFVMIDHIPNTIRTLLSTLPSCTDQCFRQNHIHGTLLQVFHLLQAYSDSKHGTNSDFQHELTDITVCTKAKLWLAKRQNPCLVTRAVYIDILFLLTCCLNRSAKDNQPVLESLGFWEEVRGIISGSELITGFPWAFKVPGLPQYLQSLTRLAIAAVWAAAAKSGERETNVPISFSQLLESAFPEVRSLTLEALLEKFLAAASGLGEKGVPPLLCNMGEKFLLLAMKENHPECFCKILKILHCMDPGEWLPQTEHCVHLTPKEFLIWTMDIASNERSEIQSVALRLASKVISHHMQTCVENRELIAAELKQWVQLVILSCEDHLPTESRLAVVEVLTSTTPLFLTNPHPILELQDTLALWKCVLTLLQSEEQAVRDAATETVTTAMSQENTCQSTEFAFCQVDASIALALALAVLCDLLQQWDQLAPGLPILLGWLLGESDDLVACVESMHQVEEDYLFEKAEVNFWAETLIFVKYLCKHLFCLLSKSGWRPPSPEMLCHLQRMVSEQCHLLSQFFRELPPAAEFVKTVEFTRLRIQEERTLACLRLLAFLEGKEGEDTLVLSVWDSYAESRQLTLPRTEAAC
10 µM
  probe-labelled cysteine peptide fold change: -0.00737
50 µM
  probe-labelled cysteine peptide fold change: 0.033

## TIMELESS_Q9UNS1_96_LMVNLTQPALLCFGNLPK (UniProt Q9UNS1)
10 µM
  probe-labelled cysteine peptide fold change: 0.247
50 µM
  probe-labelled cysteine peptide fold change: -1.08

## TDRD7_Q8NHU6_77_SGEITCYAMACTETAR (UniProt Q8NHU6)
10 µM
  probe-labelled cysteine peptide fold change: -0.0811
50 µM
  probe-labelled cysteine peptide fold change: -1.42

## SPAG9_O60271_1210_VTPGTFIPYCSMAHAQLCFHGHR (UniProt O60271)
Chain of UniProt O60271 (O60271 whole entry, looked up): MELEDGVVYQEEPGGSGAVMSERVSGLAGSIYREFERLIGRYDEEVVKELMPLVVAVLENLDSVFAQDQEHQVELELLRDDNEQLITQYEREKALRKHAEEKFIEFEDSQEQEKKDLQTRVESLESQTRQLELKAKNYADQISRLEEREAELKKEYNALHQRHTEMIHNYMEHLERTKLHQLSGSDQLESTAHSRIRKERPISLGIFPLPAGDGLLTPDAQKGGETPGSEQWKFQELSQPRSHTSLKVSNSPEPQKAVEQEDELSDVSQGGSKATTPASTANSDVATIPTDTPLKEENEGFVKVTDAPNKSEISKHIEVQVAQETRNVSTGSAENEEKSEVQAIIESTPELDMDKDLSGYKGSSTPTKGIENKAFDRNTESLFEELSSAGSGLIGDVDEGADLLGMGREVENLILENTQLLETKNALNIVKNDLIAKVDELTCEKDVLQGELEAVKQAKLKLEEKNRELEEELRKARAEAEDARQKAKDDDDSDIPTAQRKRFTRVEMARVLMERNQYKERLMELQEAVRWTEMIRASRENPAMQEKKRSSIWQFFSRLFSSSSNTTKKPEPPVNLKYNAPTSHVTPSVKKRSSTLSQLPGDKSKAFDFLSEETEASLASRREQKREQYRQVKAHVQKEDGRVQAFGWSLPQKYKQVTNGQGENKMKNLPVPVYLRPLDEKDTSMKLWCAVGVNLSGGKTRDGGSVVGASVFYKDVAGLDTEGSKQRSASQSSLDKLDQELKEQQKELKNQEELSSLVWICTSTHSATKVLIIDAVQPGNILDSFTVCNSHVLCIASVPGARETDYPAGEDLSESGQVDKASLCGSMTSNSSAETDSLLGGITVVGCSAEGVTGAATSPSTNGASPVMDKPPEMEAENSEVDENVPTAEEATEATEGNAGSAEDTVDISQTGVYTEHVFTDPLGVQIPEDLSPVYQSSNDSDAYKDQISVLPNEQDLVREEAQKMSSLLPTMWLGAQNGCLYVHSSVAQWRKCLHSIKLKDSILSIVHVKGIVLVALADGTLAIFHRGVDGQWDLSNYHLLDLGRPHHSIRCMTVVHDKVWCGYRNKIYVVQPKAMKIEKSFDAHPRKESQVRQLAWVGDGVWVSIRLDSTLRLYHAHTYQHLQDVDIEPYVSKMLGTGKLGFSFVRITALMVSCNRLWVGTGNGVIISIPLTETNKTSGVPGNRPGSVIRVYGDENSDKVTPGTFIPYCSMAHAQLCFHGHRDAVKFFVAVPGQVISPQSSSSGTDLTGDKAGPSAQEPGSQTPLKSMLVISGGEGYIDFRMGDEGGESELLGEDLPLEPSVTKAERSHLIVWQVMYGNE
10 µM
  probe-labelled cysteine peptide fold change: 0.231
50 µM
  probe-labelled cysteine peptide fold change: 1.04

## SSH3_Q8TE77_434_QYECSLEQALR (UniProt Q8TE77)
10 µM
  probe-labelled cysteine peptide fold change: -0.058
50 µM
  probe-labelled cysteine peptide fold change: -0.0996

## TMA16_Q96EY4_162_KICANDAIPK (UniProt Q96EY4)
10 µM
  probe-labelled cysteine peptide fold change: -0.041
50 µM
  probe-labelled cysteine peptide fold change: -0.333

## TGM2_P21980_371_SEGTYCCGPVPVR (UniProt P21980)
10 µM
  probe-labelled cysteine peptide fold change: 0.00473
50 µM
  probe-labelled cysteine peptide fold change: -0.293

## STXBP2_Q15833_110_AAHIFFTDTCPEPLFSELGR (UniProt Q15833)
10 µM
  probe-labelled cysteine peptide fold change: 0.0186
50 µM
  probe-labelled cysteine peptide fold change: 0.272

Reference: the supplement of paper PMC12067093, “Discovery and optimisation of a covalent ligand for TRIM25 and its application to targeted protein ubiquitination” (Chemical Science, 2025)
